The text below walks through data of PubChem BioAssay (Tox21).

Inconclusive results are not listed. Entries that show only a call come without a potency. The source made the active and inactive calls. The call rests on the fitted dose curve; in most records, active means well fitted inhibition curve with a large enough effect in the repeat runs; inconclusive means weak or mixed curves, or effect the other way; inactive means no such curve, though single readings can be large or run the other way.

Nuclear receptor subfamily 1 group I member 3 (Homo sapiens), sequence (Q14994 whole entry, looked up): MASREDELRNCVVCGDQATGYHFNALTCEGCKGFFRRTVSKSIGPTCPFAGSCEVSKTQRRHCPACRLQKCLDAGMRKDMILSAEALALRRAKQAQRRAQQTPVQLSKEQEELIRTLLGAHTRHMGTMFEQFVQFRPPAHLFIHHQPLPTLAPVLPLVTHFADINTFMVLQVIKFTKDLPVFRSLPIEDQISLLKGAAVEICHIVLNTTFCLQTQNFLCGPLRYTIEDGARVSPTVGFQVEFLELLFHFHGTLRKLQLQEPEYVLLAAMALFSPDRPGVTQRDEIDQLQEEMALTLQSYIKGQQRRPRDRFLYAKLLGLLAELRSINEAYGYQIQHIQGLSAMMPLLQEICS

This test addresses Nuclear receptor subfamily 1 group I member 3 (Homo sapiens) (UniProt Q14994). Nature of the test: qHTS assay to identify small molecule antagonists of the constitutive androstane receptor (CAR) signaling pathway (AID 1224838).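 Further: HepG2 cells stably expressing hCAR with CYP2B6 luciferase reporter stimulated by CITCO; nearly all actives have a fitted effect of over 40% in size.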 The conditions noted are these: HepG2-CYP2B6-hCAR luciferase, CITCO-stimulated, 24 h; series mostly up to 92.4 µM. The text has this: U.S. Tox21 Program National Center for Advancing Translational Sciences [NCATS] NIH Chemical Genomics Center [NCGC] U.S. Environmental Protection Agency [EPA] National Institutes of Environmental Health Sciences [NIEHS] National Toxicology Program [NTP] U.S. Food and Drug Administration [FDA] Tox21 Assay Overview: The constitutive androstane receptor (CAR) is a nuclear receptor which regulates multiple drug metabolizing enzymes (DMEs) and transporters. Activating CAR will generally increase the transcription and subsequent translation of CYP2B6 and CYP3A4. These two DMEs represent about 50% of the drug metabolizing potential in the body. When CAR is deactivated, the metabolizing potential in the body will decrease, subsequently increasing the toxicity in the body or lowering the therapeutic potential of a pro-drug. Recently, there have also been studies performed indicating CARs role in energy metabolism and cancer therapy. Therefore, inhibiting CARs activity could have a potential effect on diabetes and cancer. Identifying environmental toxins and compounds which modulate CAR, through the use of the Tox21 10K compound collection, will be an important step in determining the toxicity and potential therapeutic effects these factors will have on the human body.
Tox21 Assay Protocol Summary: A double-stable (hCAR and CYP2B6-2.2kb) transfected cell line, derived from human hepatoma (HepG2) cells, was utilized for the duration of the quantitative high-throughput screens. The HepG2-CYP2B6-hCAR cells suspended in DMEM culture medium supplemented with 10% FBS, 5 ug/mL blasticidin, 0.5 mg/mL geneticin, 100 U/mL penicillin and 100 ug/mL streptomycin were dispensed at 2500 cells/4 uL/well in 1536-well white solid bottom plates using a Multidrop Combi. After the assay plates were incubated at 37 C/5% CO2 for 4 hrs, 23 nL of compounds at 15 concentrations (from 5-48 columns) or positive control (from 1 to 4 columns) were transferred to the assay plates using a Pintool station. One uL of CITCO, was added using a Flying Reagent Dispenser to generate a final concentration of 50 nM CITCO inside each well. After a 24 hr incubation period at 37 C/5% CO2, four uL of ONE-Glo reagent was added into the assay plates using a Flying Reagent Dispenser. After a 30 min incubation period at room temperature, the luminescence intensity in the assay plates was measured using a ViewLux plate reader.
(In general: Quantitative high-throughput screening tests each substance at several concentrations.)
Regarding `Clc1cc2c(cc1Cl)Oc1cc(Cl)c(Cl)cc1O2`, the activity, negative = inhibition was 103% [at 0.349 µM] (inactive).
Take `C/C=C/CC#N`: the Potency result was “inactive”.
As for `CCCCCCC(=O)CCCCCC/C=C/C[C@@H](O)[C@H](O)[C@@](N)(CO)C(=O)O`, the activity, negative = inhibition was -1.56% [at 19 µM] (inactive).
Turning to `CC1N=C(N)OC1c1ccccc1` (stereo not given), the Potency result was “inactive”.
In the case of `CC(Cl)(Cl)Cl`, the Potency result was “inactive”.
In the case of `C=C(C)[C@H]1CN[C@H](C(=O)O)[C@H]1CC(=O)O`, the Potency result was “inactive”.
Take `CCCCCCCCBr`: the Potency entry is “inactive”.
In the case of `N[C@@H](Cc1ccc(Oc2cc(I)c(O)c(I)c2)c(I)c1)C(=O)O`, the Potency entry is “inactive”.
For `CCC(C(N)=O)N1CCCC1=O` (stereo not given), the Potency result was “inactive”.
Regarding `CCOC(=O)CCl`, the Potency entry is “inactive”.
Take `O=[N+]([O-])c1cccc(CCl)c1`: the Potency entry was “inactive”.
The same measure, in the same setting: as for `CN(C)C1CCCCC1`, the entry is “inactive”; as for `Cc1ccc(-c2nc3ccc(C)cn3c2CC(=O)N(C)C)cc1`, “inactive”.
Still for that read-out and setting: the result for `CCC(=O)c1ccc(Cl)cc1` reads “inactive”; that for `CCOC(=O)C(Cl)Cc1cc(-n2nc(C)n(C(F)F)c2=O)c(F)cc1Cl` (stereo not given), “inactive”; that for `C[C@H](N)C(=O)c1ccccc1`, “inactive”.
In the case of `CCOC(=O)C(SP(=S)(OC)OC)c1ccccc1` (stereo not given), the Potency result was “inactive”.
For the compound `O=P(O)(O)c1ccccc1`, the Potency entry is “inactive”.
For `Cc1ccc2c(c1)C1CN(C)CCC1N2` (stereo not given), the activity, negative = inhibition was 51% [at 19 µM] (inactive).
On to `CCCN1CCC[C@@H]2Cc3nc(N)ncc3C[C@H]21`, for which the Potency entry is “inactive”.
Take `COc1cc(CCN)cc(OC)c1OC`: the Potency result was “inactive”.
Regarding `S=C=S`, the Potency result is “inactive”.
Regarding `OP(O)c1ccccc1`, the Potency entry is “inactive”.
As for `CCN[C@H](C)Cc1cccc(C(F)(F)F)c1`, the Potency result was “inactive”.
Take `CCC(=O)OC1(c2ccccc2)CCN(C)CC1`: the Potency result was “inactive”.
On to `CCN(CCO)CCn1c(Cc2ccccc2)nc2c1c(=O)n(C)c(=O)n2C`, for which the Potency entry was “inactive”.
With `C[C@@H](N)[C@@H](O)c1ccccc1`, the Potency result was “inactive”.
Take `c1ccc2c(c1)CCNC2`: the Potency entry was “inactive”.
On to `CCN1CCCC1CNC(=O)C(O)(c1ccccc1)c1ccccc1` (stereo not given), for which the Potency result was “inactive”.
As to `O=C(Cl)c1ccccc1`, the Potency entry was “inactive”.
With `C=C(Cl)CSC(=S)N(CC)CC`, the Potency entry was “inactive”.
As for `CCCOC(=O)c1cncn1C(C)c1ccccc1` (stereo not given), the Potency entry was “inactive”.
Turning to `CC(C)(N)Cc1ccc(Cl)cc1`, the Potency result was “inactive”.
Take `Cc1cc(OC(=O)N(C)C)nn1C(=O)N(C)C`: the Potency result is “inactive”.
Consider `O=S1(=O)OCCO1`, for which the Potency entry was “inactive”.
With `O=c1[nH]c2ccccc2n1C1CCNCC1`, the Potency entry was “inactive”.
Same read-out and setting: the result for `CC(Cc1ccccc1)NCCCCl` (stereo not given) reads “inactive”; that for `C=CCCC#N`, “inactive”; that for `O=C(O)C(Br)(Br)Br`, “inactive”.
In the case of `CCN[C@@H](C)Cc1cccc(C(F)(F)F)c1`, the Potency entry is “inactive”.
